Only some compounds are listed: those with a hit (about 1.2% of all), similar ones and a draw of the others.
RGS8-Gao = RGS8-Galphao binding modulators, primary screen, biochemical, multiplexed bead flow cytometry. response (percent of control binding), % at 10 µM. actives lie on both sides. hit rate 0.34% among 220,000; in the data active = response below about 60% or above about 140%; inactive = in between;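 note: Galphao activated as the GDP aluminium fluoride complex binding bead-coupled RGS8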
Target sequence (P09471 whole entry, looked up): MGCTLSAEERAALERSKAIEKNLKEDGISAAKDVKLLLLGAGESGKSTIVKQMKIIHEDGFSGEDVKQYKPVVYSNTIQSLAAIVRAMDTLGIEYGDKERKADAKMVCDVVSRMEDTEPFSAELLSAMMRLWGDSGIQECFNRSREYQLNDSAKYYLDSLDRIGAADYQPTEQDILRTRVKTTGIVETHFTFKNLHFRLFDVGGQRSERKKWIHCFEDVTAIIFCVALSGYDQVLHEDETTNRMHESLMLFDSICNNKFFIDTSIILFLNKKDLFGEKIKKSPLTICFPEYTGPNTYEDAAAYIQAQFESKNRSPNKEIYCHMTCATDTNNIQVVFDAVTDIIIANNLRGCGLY
RGS4-Gao reg = modulators of RGS4 binding to Galphao, primary screen, biochemical, multiplexed bead flow cytometry; Guanine nucleotide-binding protein G(o) subunit alpha (Homo sapiens), P09471; actives lie on both sides; binding response (% of control), % at 10 µM; hit rate 0.33% among 220,000; AID 1415, 2008; in the data active = binding response below about 49% or above about 150%; inactive = in between;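 note: fluorescent Galphao activated with aluminum fluoride binding bead-coupled RGS4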
GSH fluor = compound fluorescence on glutathione beads, profiling panel, artefact control, biophysical, 488/530 nm, flow cytometry; hit rate 0.25% among 190,000; fluorescence (KMESF) at 10 µM; AID 1776, 2009; GSH beads flow cytometry, compound fluorescence 488/530 nm; hits give high values; in the data active = fluorescence above about 89;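 note: glutathione beads carrying GST-tagged Bcl family fusion proteins plus one bare bead set; values are compound well signal with DMSO vehicle wells as background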
Avidin bead fluor = green autofluorescence of compounds with avidin beads – biophysical, 488/530 nm, flow cytometry, artefact control, profiling panel. compound fluorescence 488/530 nm; hits give high values. fluorescence (KMESF) at 10 µM. hit rate 0.38% among 220,000. AID 1775, 2009; in the data active = fluorescence above about 47
RGS16-Gao = modulators of RGS16 binding to Galphao, primary screen, biochemical, human proteins, multiplexed bead flow cytometry. Regulator of G-protein signaling 16 (Homo sapiens) + Guanine nucleotide-binding protein …. bead-based flow cytometry RGS16-Galphao binding, fluorescence; actives lie on both sides. binding response (% of control), % at 10 µM. hit rate 0.38% among 220,000;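 note: Galphao activated by GDP with aluminum fluoride before binding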
RGS7-Gao = RGS7-Galphao binding modulators, primary screen, biochemical, multiplexed bead flow cytometry. Guanine nucleotide-binding protein G(o) subunit alpha (Homo sapiens), P09471. actives lie on both sides. binding response (% of control), % at 10 µM. hit rate 0.35% among 220,000; in the data active = binding response below about 49% or above about 150%; inconclusive = no clear call, values can overlap the other calls; inactive = in between;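 note: fluorescent Galphao held in activated GDP-AlF4 state binding bead-coupled RGS7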
RGS-Gao = modulators of RGS–Galpha-o binding, primary screen, biochemical, multiplexed beads, flow cytometry, RGS4/7/8/16/19; shares compounds with RGS16-Gao; multiplexed bead flow cytometry; RGS4–Galpha-o binding response, % at 10 µM; hit rate 99% among 1,600; AID 1504, 2009;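 note: fluorescently labeled Galpha-o bound to GDP with aluminium fluoride binding biotinylated RGS beads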
Target sequence (P09471 whole entry, looked up): as above
Target sequence (P49798 whole entry, looked up): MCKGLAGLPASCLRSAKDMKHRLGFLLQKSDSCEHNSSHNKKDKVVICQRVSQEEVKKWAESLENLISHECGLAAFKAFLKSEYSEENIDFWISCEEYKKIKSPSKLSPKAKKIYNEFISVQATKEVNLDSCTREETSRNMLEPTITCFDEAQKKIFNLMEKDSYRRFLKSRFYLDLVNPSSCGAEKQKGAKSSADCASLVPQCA
Biotin-avidin = disruption of biotin probe capture by avidin, counter-screen for RGS protein interaction modulators, biochemical, flow cytometry, bead-based. streptavidin beads, fluorescein-biotin binding. shares compounds with RGS16-Gao. AID 1783, 2009. 1,700 tested, under 10 active. inhibition, % at 10 µM;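 active = inhibition above 50%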;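 note: median green fluorescence of gated singlet beads compared with DMSO control wells; 0% = DMSO wells and 100% = complete loss of bead fluorescence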
RGS8-Gao confirm = RGS8-Galphao binding modulators, confirmation, biochemical, multiplexed bead flow cytometry, single concentration; shares compounds with RGS16-Gao; bead-based flow cytometry RGS8-Galphao binding, fluorescence; actives lie on both sides; binding response (% of control), % at 10 µM; hit rate 3% among 1,700; AID 1836, 2009; in the data active = binding response below about 72% or above about 130%; inactive = in between;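 note: Galphao activated as GDP AlF4 complex before binding bead RGS8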
RGS7-Gao single = RGS7-Galphao binding modulators, confirmation, biochemical, multiplexed bead flow cytometry, single concentration; shares compounds with RGS16-Gao; bead-based flow cytometry RGS7-Galphao binding; actives lie on both sides; response (percent of control binding), % at 10 µM; hit rate 7.8% among 1,700; in the data active = response below about 75% or above about 130%; inactive = in between;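 note: fluorescent Galphao activated with GDP and aluminum fluoride binding bead-coupled RGS7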
RGS16-Gao conf = modulators of RGS16-Galphao protein binding, confirmation, biochemical, single concentration, multiplexed bead flow cytometry | response (% of control binding), % at 10 µM | bead-based flow cytometry; actives lie on both sides | hit rate 4% among 1,700 | shares compounds with RGS16-Gao | AID 1838, 2009; in the data active = response below about 74% or above about 130%; inactive = in between;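 note: Galphao activated as the GDP aluminium fluoride complex binding bead-coupled RGS16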
RGS4-Gao single = modulators of RGS4-Galphao protein binding, confirmation, biochemical, single concentration, multiplexed bead flow cytometry | shares compounds with RGS16-Gao | actives lie on both sides | binding response (% of control), % at 10 µM | hit rate 4% among 1,700 | AID 1840, 2009; in the data active = binding response below about 74% or above about 130%; inactive = in between
RGS19-Gao single = regulators of RGS19-Galphao binding, confirmation, biochemical, single point, multiplexed bead flow cytometry | shares compounds with RGS16-Gao | bead-based flow cytometry RGS19-Galphao binding; actives lie on both sides | response (percent of control binding), % at 10 µM | hit rate 5% among 1,700; in the data active = response below about 50% or above about 160%; inactive = in between;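 note: 100% = no compound control and 0% = blank background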
Numbers without * were called inactive; i = inactive; ? = inconclusive; . = no result given; [ ] = dose if it differs, or a comment. Unless noted, the rule behind the calls is not given here.

SMILES | RGS8-Gao | RGS4-Gao reg | GSH fluor | Avidin bead fluor | RGS16-Gao | RGS7-Gao | RGS-Gao | Biotin-avidin | RGS8-Gao confirm | RGS7-Gao single | RGS16-Gao conf | RGS4-Gao single | RGS19-Gao single
CC1(C)COC2(OC1)C(=O)N(CN1CCOCC1)c1ccccc12 | 106 | 128 | 22 | 124* | 128 | 252*[activator] | 128* | 0 | 99 | 96 | 99 | 101 | 90
O=C(CC1C(=O)NCCN1Cc1cccc(Oc2ccccc2)c1)NCCCn1cccn1 (stereo unspecified) | 99 | 96 | 14 | 6 | 98 | 100 | . | . | . | . | . | . | .
COc1ccc(C2CC(c3ccccc3)=NN2C(=O)COC(=O)C2(C)CC2(Cl)Cl)cc1 (stereo unspecified) | 96 | 91 | 8 | 10 | 91 | 87 | . | . | . | . | . | . | .
COC(=O)c1sc(-c2cccs2)cc1N | 116 | 173*[activator] | . | 50* | 159 | ? | . | 1 | 100 | 99 | 98 | 101 | 97
CSc1nc(-c2ccccc2)nn1S(=O)(=O)c1ccccc1 | 104 | 173*[activator] | 19 | 96* | 199*[activator] | 171*[activator] | . | -2 | 104 | 105 | 104 | 103 | 103
O=C(Nc1ccccc1)N(CCCN1CCOCC1)Cc1cc2cc3c(cc2[nH]c1=O)OCCO3 | 101 | 103 | 22 | 34 | 101 | 99 | . | . | . | . | . | . | .
O=C1C=C(NNC(=O)c2ccccc2Br)CCC1 | 101 | 97 | 5 | 2 | 102 | 93 | . | . | . | . | . | . | .
O=C(CCNC(=O)c1ccco1)Nc1ccccc1N1CCOCC1 | 101 | 99 | 19 | 5 | 96 | 95 | . | . | . | . | . | . | .
O=C(CSc1nccc(=O)[nH]1)c1cc2ccccc2o1 | 97 | 97 | . | 7 | 94 | ? | . | . | . | . | . | . | .
COC(=O)Cc1ccc(NC(=S)NNC(=O)c2ccccc2Br)cc1 | 104 | 104 | 8 | 3 | 114 | 103 | . | . | . | . | . | . | .
CCCc1cc(=O)[nH]c(SCC(=O)c2ccc3c(c2)NC(=O)CO3)n1 | 150*[activator] | 387*[activator] | . | 179* | 342*[activator] | ? | . | -1 | 99 | 84 | 92 | 88 | 78
CN(Cc1ccc(F)cc1)C(=O)c1ccc2c(c1)NC(=O)CS2 | 99 | 116 | 24 | 65* | 104 | 171*[activator] | 116* | 2 | 100 | 97 | 98 | 99 | 94
COC(=O)c1ccc(Cl)cc1NC(=O)/C=C/c1ccc(C)o1 | 93 | 96 | 9 | 9 | 91 | 99 | . | . | . | . | . | . | .
CC(C)N(NC(=O)c1cccc2ccccc12)C(C)C | 151*[activator] | 144 | 11 | 23 | 175*[activator] | 147 | 144* | 1 | 102 | 103 | 98 | 100 | 103
CC(C)N(C)CCOC(=O)C1COc2ccccc2O1 (stereo unspecified) | 105 | 106 | . | 8 | 104 | ? | . | . | . | . | . | . | .
O=C(C1CCC(CNS(=O)(=O)c2cccs2)CC1)N1CCCCC1 (stereo unspecified) | 93 | 93 | 35 | 4 | 55 | 95 | . | . | . | . | . | . | .
O=C(O)/C=C/c1ccccc1Oc1ccccc1 | 138 | 162*[activator] | 30 | 88* | 184 | 154*[activator] | . | 0 | 98 | 96 | 98 | 96 | 97
OCC1(Cc2ccccc2)CCCN(Cc2c[nH]c3ccccc23)C1 (stereo unspecified) | 118 | 105 | 11 | 9 | 151 | 106 | . | . | . | . | . | . | .
CSc1nc(-c2ccccc2)nn1S(=O)(=O)c1ccc(Cl)cc1 | 91 | 87 | 12 | 9 | 86 | 84 | . | . | . | . | . | . | .
CCC(=O)NC1=C(NC(C)c2ccccc2)C(=O)c2ccccc2C1=O (stereo unspecified) | 107 | 109 | 26 | 4 | 104 | 107 | . | . | . | . | . | . | .
Cc1cccc(CSc2ncccc2C(=O)O)c1 | 135 | 122 | 21 | 23 | 285*[activator] | 105 | 122* | 2 | 96 | 93 | 91 | 93 | 70
CCOC(=O)c1c(C)[nH]c(C)c1C(=O)CSc1nc2ccccc2c(=O)n1-c1ccc(CC)cc1 | 103 | 100 | 9 | 4 | 108 | 99 | . | . | . | . | . | . | .
CN(C)S(=O)(=O)c1cccc(NC(=S)NN=C(Cc2ccccc2)Cc2ccccc2)c1 | 54* | 91 | 13 | 6 | 101 | 51 | 91* | 1 | 101 | 104 | 102 | 107 | 98
CC(C)n1nc(C(=O)OCC(=O)c2c[nH]c3ccccc23)c2ccccc2c1=O | . | . | 41 | . | . | . | . | 0 | 91 | 81 | 84 | 87 | 61
O=C(C[n+]1cccc(CNC(=O)c2ccc(OC(F)F)cc2)c1)Nc1ccc(F)cc1 | 91 | 116 | 18 | 1 | 21* | 121 | 116* | 0 | 105 | 106 | 105 | 107 | 118
CCOc1ccc2ncc(C(=O)c3ccc(OC)cc3)c(N3CCN(CC)CC3)c2c1 | 123 | 359*[activator] | 129* | 50* | 284*[activator] | 309*[activator] | . | 1 | 102 | 102 | 103 | 103 | 74

Screening results deposited in PubChem BioAssay by NMMLSC.
